TTR transcr act: TTR transcription activators in neuroblastoma reporter cells, primary screen, cell-based, luminescence, SH-SY5Y, TTR promoter Gaussia luciferase; 100% = recombinant luciferase protein wells; activation, % at 16.7 µM; 92,000 compounds, 1.3% hits;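 active means activation above the mean of all tested compounds plus 3 SD, cut at about 9.5% in these data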;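 further: cells exposed to compounds for one day before reading; 0% = median of all test compound wells on the plate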
HuH7 TTR inh: TTR promoter reporter inhibitors in hepatoma cells, counter-screen for TTR transcription activator project, cell-based, luminescence, HuH7 hepatoma; HuH7 TTR promoter-Gaussia luciferase reporter; AID 1117279, 2014; inhibition, % at 16.7 µM; shares compounds with TTR transcr act; 1,100 compounds, 4% hits;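 active means average inhibition above the solvent-only control wells' mean plus 3 SD, cut at about 15% in these data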;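 further: 0% = cells with DMSO only and 100% = cells with inhibitor control FD; inhibitors lower well luminescence so higher value means more inhibition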
TTR up confirm: TTR transcription activators, retest, confirmation, cell-based, luminescence, SH-SY5Y, triplicate. shares compounds with TTR transcr act. SHSY5Y TTR promoter Gaussia luciferase; 100% = purified Lucia enzyme wells, no cells. activation, % at 16.7 µM. 1,100 tested, under 10 active. AID 1117280, 2014;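 active means mean activation above a set limit taken from the earlier primary screen, cut at about 11% in these data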;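 further: 0% = DMSO-treated cells and 100% = recombinant Lucia luciferase without cells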
Numbers without * were called inactive; ! = a repeat was not active. Shown is part of a subset that was picked to be rich in hits.

SMILES	TTR transcr act	others
O=C(Cc1cc(=O)[nH][nH]1)N/N=C/c1cccc(Cl)c1Cl	23*!	HuH7 TTR inh=-13;TTR up confirm=0
C[C@@H]1CN([C@@H](C)CO)C(=O)c2cc(N(C)C)ccc2O[C@@H](C)CCCCO[C@@H]1CN(C)S(=O)(=O)c1cccs1	14*	HuH7 TTR inh=-6;TTR up confirm=0
CC(C)(C)c1ccc(S(=O)(=O)N2CCN(Cc3cc4c(cc3O)OCO4)CC2)cc1	15*	HuH7 TTR inh=-7;TTR up confirm=1
CCOC(=O)CCCCCC(=O)Nc1ccc2c(c1)C(=O)N([C@@H](C)CO)C[C@@H](C)[C@H](CN(C)C(=O)Nc1ccccc1)OCCCC[C@H](C)O2	1
COC(=O)[C@]12C[C@H](CC(=O)NCCCN3CCCC3=O)C(=O)N(Cc3ccco3)C1=C[C@H](COCc1ccccc1)O[C@@H]2C	6
CN(CC(=O)N1CCCCC1)S(=O)(=O)c1ccc(Cl)cc1	-1
COC(=O)[C@]12C[C@H](CC(=O)NCCC(C)C)C(=O)N(Cc3ccc(Cl)cc3Cl)C1=C[C@H](C1CCCC1)O[C@@H]2C	0
NC(=O)c1nsc(C(=O)N(Cc2cccnc2)C(C(=O)NC2CCCC2)c2ccc(F)cc2)c1N (configuration not stated)	0
Cc1ccc(C(=O)N2CCCC(N3CCN(c4cccc(C(F)(F)F)c4)CC3)C2)s1 (configuration not stated)	0
COC(=O)c1ccc(CNC(=O)COC(=O)c2cccs2)cc1	0
Nc1nc(NCCCN2CCOCC2)nc(Nc2ccc(Cl)cc2)c1[N+](=O)[O-]	13*	HuH7 TTR inh=-8;TTR up confirm=0
COP(=O)(OC)C(Cc1ccccc1)NC(=O)CNC(=O)OCc1ccccc1 (configuration not stated)	2
C[C@@H]1CCCCO[C@@H](CN(C)S(=O)(=O)c2ccc(F)cc2)[C@@H](C)CN([C@H](C)CO)C(=O)c2cc(N(C)C)ccc2O1	-1
O=C(NCCc1csc(-c2cccnc2)n1)c1ccccc1Br	18*	HuH7 TTR inh=-17;TTR up confirm=1
O=C(CCc1nnc(CCCc2ccccc2)o1)N1CCCCCC1	-1
Cc1cccc(C)c1-n1nnnc1C1(C)CCC(=O)N1Cc1cccnc1 (configuration not stated)	2
Clc1cc(Cl)cc(CNC2CCC23CCCCC3)c1 (configuration not stated)	1
O=C1CN(S(=O)(=O)c2cc(C(=O)O)ccc2Cl)c2ccccc2N1	2
COc1ccc(NC(=O)CCCC(=O)O)cc1Cl	0
COc1ccc(-n2c(=S)[nH]c(=O)c3cccnc32)cc1	0
COc1ccc([C@H]2C[C@@H](O)[C@H](n3cc(-c4ccc(F)cc4)nn3)CN2CC2CCCCC2)cc1	-1
CCOC(=O)C1CCN(C(=O)C(C)(C)NC(=O)Nc2ccc3c(c2)CCC3)CC1	-2
CN(CCc1ccccc1)C(=O)c1ccc(NC(=O)Cc2ccc(NC(=O)C3CCCN(C(=O)CCc4ccccc4)C3)cc2)cc1 (configuration not stated)	-1
COc1ccccc1NS(=O)(=O)c1cc(NC(=O)CCNC(C)=O)ccc1C	-1
C#CCOCCOCCOCCNc1nc(N2CCOCC2)nc(N2CCN(C(=O)[C@H](CC(N)=O)n3cc([C@@H](N)C(C)C)nn3)CC2)n1	-1
SMILES	TTR transcr act	others
Cc1cc(C)c(S(=O)(=O)c2cccc(Br)c2C)c(=O)[nH]1	2
O=C(Nc1ccc(Br)cc1)OC1CC2CC1[C@H]1CCCCN1C2 (some centres not stated)	2
CCOc1cc(CO)c(Br)cc1OCC(=O)O	1
Nc1[nH]c(C(=O)c2ccccc2)c(-c2ccc(Br)cc2)c1C(=O)NCCCN1CCOCC1	3
COc1ccc2oc(=O)c(-c3nnc(N)s3)cc2c1	10*	HuH7 TTR inh=-10;TTR up confirm=2
COC(=O)[C@]12C[C@H](CC(=O)NCC3CCCCC3)C(=O)N(Cc3cccc4ccccc34)C1=C[C@H](COCc1ccccc1)O[C@@H]2C	2
O=C(C[C@@H]1C/C=C\CC[C@H](Cc2ccc(F)cc2)C(=O)OC[C@@H]2CCCN2C1=O)NCCO	-1
CCOC(=O)c1c(C)[nH]c(C)c1C(=O)COC(=O)c1ccc(O)cc1	-1
Cc1cc2nc(-c3ccc(F)cc3)c(CC3CCCCC3)n2c(C)c1Br	2
CC(C)C(NC(=O)c1cccc(S(=O)(=O)N2CCOCC2)c1)C(=O)NCc1ccc(Cl)cc1 (configuration not stated)	-2
O=C(Cn1ccc(NC(=O)OCc2ccccc2)nc1=O)NCc1ccc2[nH]ccc2c1	1
Cc1ccc(OCC(=O)N(C)C2CCCCC2)c([N+](=O)[O-])n1	2
O=C(NCc1ccc(F)cc1)c1cc(-c2ccncc2)nc2ccccc12	-3
COC(=O)CN(C#N)c1nc(N(C)C)nc(N(C)C)n1	13*	HuH7 TTR inh=-8;TTR up confirm=3
COP(=O)(O)CCOCCC(CC(C)C)NC(=O)OCc1ccccc1 (configuration not stated)	1
O=c1c2c3c(sc2n(CCN2CCOCC2)c(=O)n1C1CCCCC1)CCCCC3	1
COc1cccc2cc(C(C)N(CCCN3CCOCC3)C(=S)Nc3c(C)cccc3C)oc12 (configuration not stated)	1
CCC[C@H]1[C@@H](N(C)Cc2ccccc2)CC[C@@]23CCCN2C(=O)CCC[C@@H]13	1
O=C(CCN1C(=O)C2CC=CCC2C1=O)N1CCN(c2ccccn2)CC1 (configuration not stated)	9.7*	HuH7 TTR inh=-10;TTR up confirm=0
O=C(Nc1ccc2c(c1)OCO2)c1cccc(F)c1	4
c1ccc2oc(-c3ccc(Nc4nc(N5CCOCC5)nc(N5CCOCC5)n4)cc3)nc2c1	10*	HuH7 TTR inh=-7;TTR up confirm=0
CCOc1ccccc1NC(=O)CN(C)S(=O)(=O)c1ccc2[nH]c(=O)oc2c1	12*	HuH7 TTR inh=-21;TTR up confirm=0

High-throughput results deposited in PubChem by The Scripps Research Institute Molecular Screening Center.
